About 27,000 (9.3%) of roughly 290,000 compounds were called active. The sample holds actives, similar compounds and a random draw of the others, so the mix is not that of the screen. A number with no mark means an inactive call. Rule as the data show it: active = inhibition mostly above about 28% (no sharp cut-off); inactive = mostly below about 43%.
Test: A qHTS for Small Molecule Inhibitors of Shiga Toxin; also: 0% is about no effect
Settings: Vero cells, Shiga toxin protein synthesis inhibition reporter; at 38.7 µM, active compounds read high

Row | SMILES | inhibition
1 | O=C(c1ccncc1)N1CCN(c2ccc3ccccc3n2)CC1 | -6.23%
2 | O=C(CCC1CCCN(C(=O)c2ccc(F)c(F)c2)C1)N1CCN(c2ccccn2)CC1 (stereo unspecified) | -25.9%
3 | N/C(=N\OC(=O)c1cc(-c2ccccc2)nc2ccccc12)c1ccncc1 | 15.3%
4 | COc1ccc(C2NC(=O)N(C)C(C)=C2[N+](=O)[O-])cc1 (stereo unspecified) | -11.1%
5 | CC(=O)Oc1ccccc1C1=NN(C(C)=O)C(c2ccccc2)C1 (stereo unspecified) | 18.4%
6 | COc1cc(NC(=O)C2=C(C)OCCS2)c(Cl)cc1C(=O)NCCN1CCN(C)CC1 | -4.3%
7 | Cc1ccccc1Nc1nc(N)nc(CSc2nnc3ccccn23)n1 | 37.1%
8 | CC(=O)c1ccc(NC(=O)CSC(=S)N2CCCC2)cc1 | -2.78%
9 | C=CCSc1nsc(NC(=O)Nc2cccc(C(C)=O)c2)n1 | 22.6%
10 | Cn1c(SCc2c(F)cccc2Cl)nnc1-c1cnccn1 | 119% (active)
11 | CCCc1nc(SCC(=O)N2CCCC2)c2c(=O)n(C)c(=O)n(C)c2n1 | -3.54%
12 | COCCNC(=S)c1ccc(OC)cc1 | 13%
13 | O=C(COc1ccccc1Cl)N1CCCCCCC1 | 36.9%
14 | Cc1nn2c(=O)cc(COC(=O)c3ccc(NC(=O)C(C)(C)C)cc3)nc2s1 | 35.5%
15 | O=C(Nc1cccc2ccccc12)N1CCC2(CC1)OCCO2 | 54.5% (active)
16 | Cc1n[nH]c(=O)nc1N/N=C/c1cccs1 | 29.8% (active)
17 | CC(C)(C)OC(=O)NCCCCCC(=O)N/N=C/c1coc2ccccc2c1=O | 69.6% (active)
18 | CN(C)CCn1c(=S)[nH]c2ccc(Cl)cc2c1=O | -8.18%
19 | Cc1onc(-c2ccccc2Cl)c1C(=O)OCC(=O)c1ccccc1 | 71.6% (active)
20 | CC(=O)NC(=S)Nc1ccc(NC(=S)NC(=O)c2ccc([N+](=O)[O-])cc2)cc1 | -11.1%
21 | O=C(NCCN1CCOCC1)/C(=C/c1ccc(F)cc1)NC(=O)c1ccccc1 | -6.87%
22 | O=S(=O)(c1ccc2c(c1)OCCCO2)N1CCN(S(=O)(=O)c2c(F)cccc2F)CC1 | -5.98%
23 | C/C(=N\NC(=O)OC(C)(C)C)c1ccc[nH]1 | 94.2% (active)
24 | CCn1c(=S)sc2c(=O)n(CC(=O)Nc3cccc(Br)c3)c(C)nc21 | 13.8%

Row | SMILES | inhibition
25 | CC(C)c1ccc(Nc2nnc(SCC(=O)c3nnc(-c4ccccc4)o3)s2)cc1 | 58.9% (active)
26 | Cc1[nH]n(-c2ccc(Cl)cc2)c(=O)c1/C=N/n1c(C)nc2ccccc2c1=O | 38.2%
27 | COc1ccc2[nH]c(C(=O)N/N=C/c3cc(OC)c(OC)c(OC)c3)cc2c1 | 8.34%
28 | CC(=O)NC(=S)Nc1ccc(NC(=O)c2cccnc2)cc1 | 24.9%
29 | COc1cccc(CN(C)CC(O)COC(c2ccccc2)c2ccccc2C)c1 (stereo unspecified) | -8.7%
30 | O=C(Oc1cccnc1)c1cc2ccccc2oc1=O | 1.26%
31 | c1ccc2sc(C3CCCNC3)nc2c1 (stereo unspecified) | 69.9% (active)
32 | COc1ccc(C2=NN(C(C)=O)C(c3ccccc3)C2)cc1 (stereo unspecified) | 26.2% (active)
33 | CCOC(=O)[C@H]1[C@H]2COc3cc(OC)ccc3[C@@H]2N2C(=O)N(c3ccc(Br)cc3)C(=O)[C@@]12C | -9.26%
34 | Cn1c(=O)n(C)c2cc(S(=O)(=O)Nc3ccc(F)cc3)ccc21 | 0.488%
35 | O=S(=O)(Nc1ccc(Oc2ncccn2)c(Cl)c1)c1ccc(F)cc1 | -3.73%
36 | Cc1nn(C(C)(C)C)c(OC(=O)CC(C)C)c1S(=O)(=O)c1ccccc1 | -3.07%
37 | COc1ccc(C(=O)/C=C/Nc2ccccn2)cc1 | -2.27%
38 | COCC(C)n1c(C)cc(C(=O)COc2ccc(C)nc2[N+](=O)[O-])c1C (stereo unspecified) | 27%
39 | CCN(CC)S(=O)(=O)c1ccc(N2CCOCC2)c(NC(=O)C2CSC3(C)CCC(=O)N23)c1 (stereo unspecified) | -6.24%
40 | O=C(c1ccco1)N1CCN(C(=O)c2cc(-c3ccccc3F)no2)CC1 | 66.3% (active)
41 | Cc1ccc(CSCC2Nc3ccc(C(=O)N4CCN(c5ccc(F)cc5)CC4)cc3NC2=O)cc1 (stereo unspecified) | 13.1%
42 | COC(=O)c1cc(S(=O)(=O)Nc2ccc(C)c(F)c2)c[nH]1 | 9.13%
43 | COCC(=O)N1CCCC(C(=O)c2ccc(C(F)(F)F)cc2)C1 (stereo unspecified) | -8.8%
44 | CCOC(=O)c1cc(C(=O)Nc2ccc(S(=O)(=O)Nc3ccc(OC)cc3)cc2)nn1C | 5.33%
45 | Clc1ccc(CN2CCCCCC2)cc1Cl | -3.6%
46 | O=C(Nc1ccc(Sc2ccc(Br)cc2)cc1)c1ccco1 | 60.3% (active)
47 | CN(C(=O)CSc1nnc(-c2c[nH]c3ccccc23)o1)C1CCS(=O)(=O)C1 (stereo unspecified) | -1.73%
48 | COc1ccccc1N1CCN(c2ncnc3sc(C)c(-c4ccccc4)c23)CC1 | 54.8%

Row | SMILES | inhibition
49 | O=C(c1cc2ccccc2o1)N1CCN(c2cccc(C(F)(F)F)c2)CC1 | -15.8%
50 | CN(CCc1ccccn1)C(=O)c1ccc(OC2CCN(Cc3ccccn3)CC2)cc1 | 16%
51 | CC(C)(C)NC(=O)NC(=O)COC(=O)Cc1ccc(Cl)cc1Cl | 16.6%
52 | CCOc1cccc(-c2nnc(SCC(=O)NC3CC3)n2C)c1 | 27%
53 | CCc1ccc(NC(=O)C(C)OC(=O)/C=C/c2cccc([N+](=O)[O-])c2)cc1 (stereo unspecified) | 15.5%
54 | Cc1ccc(CSc2nsc(C)c2C#N)cc1 | 31.1% (active)
55 | O=C(NCc1cccs1)C1CCN(S(=O)(=O)c2ccc(Cl)cc2)CC1 | -3.28%
56 | CCNS(=O)(=O)c1ccc(CCC(=O)N2CCN(c3ccc(OC)cc3)CC2)cc1 | 13.1%
57 | Fc1ccc(-c2csc(-c3ccc(C4SCCS4)cc3)n2)cc1F | -3.43%
58 | O=C(CN1CCC(O)(c2cccc(C(F)(F)F)c2)CC1)NCCc1ccccc1 | -6.9%
59 | Cc1ccc(CS(=O)Cc2ccc(C(=O)N3CCOCC3)o2)cc1 (stereo unspecified) | -2.85%
60 | O=C(CSc1nc(O)c(Cc2ccccc2)c(=O)[nH]1)Nc1nc2c(s1)CCCC2 | 40.8% (active)
61 | Cc1cc(NC(=O)CCC(=O)N(CC(=O)NCC2CCCO2)c2ccccc2)no1 (stereo unspecified) | -9.61%
62 | N/C(=N\OC(=O)Nc1ccc(Cl)c(Cl)c1)c1ncc(C(F)(F)F)cc1Cl | -18.1%
63 | CCOc1cccc(/C=N/NC(=S)NCCN2CCOCC2)c1O | 22.8%
64 | CC(=NCc1ccco1)C1=C(O)c2ccccc2C1=O | 31.2%
65 | CN(CC(=O)Nc1c(Cl)cccc1Cl)C(=O)CNC(=O)C1CCCCC1 | 8.74%
66 | S=C(NCCc1ccccc1)NCc1ccccc1Cl | 18.4%
67 | CC(=O)Cn1cnc2c(cnn2-c2ccccc2)c1=O | 34.2% (active)
68 | COc1cc(NC(=O)c2cccs2)ccc1NC(=O)c1ccccc1Cl | 39.7%
69 | COc1cc(OC)cc(C(=O)OCC(=O)Nc2sccc2C(N)=O)c1 | -3.26%
70 | O=C(Nc1ccon1)c1cccc(Cl)c1 | 5.52%
71 | O=C(CC1NCCc2ccccc21)Nc1cccc(Cl)c1 (stereo unspecified) | 51.4% (active)
72 | O=C(Cc1ccccn1)c1ccc(O)cc1O | -4.76%

Row | SMILES | inhibition
73 | COCCNC(=O)COc1ccc(N(C)S(=O)(=O)c2ccc3ccccc3c2)cc1 | -8.35%
74 | CCOC(=O)C1CCN(C(=O)C2CCCN(S(=O)(=O)c3ccc(OC)c(Cl)c3)C2)CC1 (stereo unspecified) | -2.72%
75 | Clc1ncn(CCOc2ccccc2)c1Cl | -16.2%
76 | CCCNC(=S)N1CCC(NC(=O)c2ccc(OC)cc2)CC1 | 10.3%
77 | O=[N+]([O-])c1ccc(N(CCO)Cc2ccccc2)c([N+](=O)[O-])c1 | 6.65%
78 | CCc1nnc(NC(=O)CSCc2cc(=O)n3cc(C)sc3n2)s1 | 9.5%
79 | CCOc1cc(C(=O)O)ccc1OCCOc1ccccc1 | 2.96%
80 | CC(C)C(OC(=O)c1cccs1)C(=O)NC1CCCCC1 (stereo unspecified) | 8.34%
81 | CC(=O)N1CCc2cc(S(=O)(=O)NC3CCCCC3)ccc21 | -2.55%
82 | Cc1cc(OCC(=O)N2CCN(c3ncccn3)CC2)ccc1Cl | -7.52%
83 | COc1ccccc1-c1nnc(NC(=O)c2ccc3ncsc3c2)o1 | 92.1% (active)
84 | O=C(CSc1nnc(-c2ccccc2O)o1)NC1CCCCC1 | -7.64%
85 | COc1ccc(CCNS(=O)(=O)c2cn(C)nc2C)cc1 | 16.1%
86 | CC1CCN(C2=NC(=O)/C(=C/c3cn[nH]c3-c3ccccc3)S2)CC1 | -0.314%
87 | NC(=O)Cc1ccc2sc(-c3ccccc3)nc2c1 | 79.9% (active)
88 | FC(F)(F)c1ccnc(Oc2ccc(C3=NCCS3)cc2)c1 | 64.7% (active)
89 | COCCOC(=O)c1[nH]c2c(c1C)C(=O)CC(c1ccc(OC)cc1)C2 (stereo unspecified) | 13.2%
90 | CC(C)=CCCC1(C)C=Cc2c(ccc3c2[nH]c2cc(O)c(C)cc23)O1 (stereo unspecified) | 23.1%
91 | CN(CC(=O)NCc1ccncc1)S(=O)(=O)c1ccc(Br)cc1 | 9.73%
92 | COc1ccc(CCNC(=O)c2cnc(Cl)c(Cl)c2)cc1 | -1.83%
93 | Cc1ccc2c(CC(=O)NCc3cccs3)coc2c1 | 77.5% (active)
94 | CC(C)c1ccc(S(=O)(=O)NC2CCCC2)cc1 | -8.49%
95 | COc1ccc(CNC(=O)C(=O)NCC2OCCN2C(=O)c2ccc(OC)cc2)cc1 (stereo unspecified) | -30.4%
96 | CC[C@H](C)[C@H](NC(=O)[C@H](CCCNC(=N)N)NC(=O)[C@H](CCCNC(=N)N)NC(=O)[C@H](CC(C)C)NC(=O)[C@H](Cc1ccccc1)NC(=O)CNC(=O)CNC(=O)[C@@H](N)Cc1ccc(O)cc1)C(=O)N[C@@H](CCCNC(=N)N)C(=O)N1CCC[C@H]1C(=O)N[C@@H](CCCCN)C(=O)N[C@@H](CC(C)C)C(=O)N[C@@H](CCCCN)C(=O)N[C@@H](Cc1c[nH]c2ccccc12)C(=O)N[C@@H](CC(=O)O)C(=O)N[C@@H](CC(N)=O)C(=O)N[C@@H](CCC(N)=O)C(=O)O | -7.4%

Reference: PubChem BioAssay AID2315 (National Center for Advancing Translational Sciences (NCATS), 2010)
